# Experimental data taken from the supplement of paper PMC8728848.
# About 410 targets per protein were measured; listed, in parts, are those with the strongest signals and a random draw of the rest.
# B1: Protein L(A-C2) (Finegoldia magna), Q51912 (protein)
# chain: ADEPIDLEKLEEKRDKENVGNLPKFDNEVKDGSENPMAKYPDFDDEASTRFETENNEFEEKKVVSDNFFDQSEHPFVENKEETPETPETDSEEEVTIKANLIFANGSTQTAEFKGTFEKATSEAYAYADTLKKDNGEYTVDVADKGYTLNIKFAGKEKTPEEPKEEVTIKANLIYADGKTQTAEFKGTFEEATAEAYRYADALKKDNGEYTVDVADKGYTLNIKFAGKEKTPEEPKEEVTIKANLIYADGKTQTAEFKGTFEEATAEAYRYADLLAKENGKYTVDVADKGYTLNIKFAGKEKTPEEPKEEVTIKANLIYADGKTQTAEFKGTFAEATAEAYRYADLLAKENGKYTADLEDGGYTINIRFAGKKVDEKPEEKEQVTIKENIYFEDGTVQTATFKGTFAEATAEAYRYADLLSKEHGKYTADLEDGGYTINIRFAGKEEPEETPEKPEVQDGYASYEEAEAAAKEALKNDDVNKSYTIRQGADGRYYYVLSPVEAEEEKPEAQNGYATYEEAEAAAKKALENDPINKSYSIRQGADGRYYYVLSPVEAE
# Columns and labels:
# Assay in all cases: glycan array binding signal (z-score within array); higher = stronger binding
# Conditions in all cases: glycan notation: IUPAC condensed, linker removed
# [1] = biological target: GlcNAc(b1-3)Gal(b1-4)GlcNAc(b1-3)Gal(b1-4)GlcNAc(b1-2)Man(a1-3)[GlcNAc(b1-3)Gal(b1-4)GlcNAc(b1-3)Gal(b1-4)GlcNAc(b1-2)Man(a1-6)]Man(b1-4)GlcNAc(b1-4)GlcNAc
# Procedure, shortened: (§1)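 The Consortium for Functional Glycomics database supplied 3228 glycan arrays, of which those lacking an available protein sequence were dropped. The binding signal, a within-array Z-score, was averaged across arrays of the same protein sequence and across linkers. Negative scores can be read as non-binding.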
# [2] = biological target: GlcNAc(b1-3)[GlcNAc(b1-6)]Gal(b1-4)GlcNAc
# Procedure, shortened: as §1
# [3] = biological target: Man(a1-3)[Man(a1-6)]Man(a1-6)[Man(a1-2)Man(a1-3)]Man(b1-4)GlcNAc(b1-4)GlcNAc
# Procedure, shortened: as §1
# Man(b1-4)GlcNAc = biological target: Man(b1-4)GlcNAc
# Procedure, shortened: as §1
# [4] = biological target: Neu5Ac(a2-3)Gal(b1-3)GalNAc
# Procedure, shortened: as §1
# [5] = biological target: Neu5Ac(a2-3)Gal(b1-3)GlcNAc(b1-2)Man
# Procedure, shortened: as §1
# [6] = biological target: Neu5Ac(a2-3)Gal(b1-3)[GlcNAc(b1-6)]GalNAc
# Procedure, shortened: as §1
# Neu5Ac(a2-3)Gal(b1-4)Glc = biological target: Neu5Ac(a2-3)Gal(b1-4)Glc
# Procedure, shortened: as §1
# [7] = biological target: Neu5Ac(a2-3)Gal(b1-4)GlcNAc(b1-2)Man(a1-3)[GlcNAc(b1-4)][Neu5Ac(a2-3)Gal(b1-4)GlcNAc(b1-2)Man(a1-6)]Man(b1-4)GlcNAc(b1-4)GlcNAc
# Procedure, shortened: as §1
# [8] = biological target: Neu5Ac(a2-3)Gal(b1-4)GlcNAc(b1-2)Man(a1-3)[Neu5Ac(a2-3)Gal(b1-4)GlcNAc(b1-2)Man(a1-6)]Man(b1-4)GlcNAc(b1-4)[Fuc(a1-6)]GlcNAc
# Procedure, shortened: as §1
# [9] = biological target: Neu5Ac(a2-3)Gal(b1-4)GlcNAc(b1-3)Gal(b1-4)GlcNAc
# Procedure, shortened: as §1
# [10] = biological target: Neu5Ac(a2-3)Gal(b1-4)GlcNAc(b1-3)Gal(b1-4)GlcNAc(b1-3)Gal(b1-4)GlcNAc(b1-2)Man(a1-3)[Neu5Ac(a2-3)Gal(b1-4)GlcNAc(b1-3)Gal(b1-4)GlcNAc(b1-3)Gal(b1-4)GlcNAc(b1-2)Man(a1-6)]GalNAc
# Procedure, shortened: as §1
# [11] = biological target: Neu5Ac(a2-6)Gal(b1-4)GlcNAc(b1-2)Man
# Procedure, shortened: as §1
# [12] = biological target: Neu5Ac(a2-6)Gal(b1-4)GlcNAc(b1-2)Man(a1-3)[Neu5Ac(a2-6)Gal(b1-4)GlcNAc(b1-2)Man(a1-6)]Man(b1-4)GlcNAc(b1-4)GlcNAc
# Procedure, shortened: as §1
# [13] = biological target: Neu5Ac(a2-6)Gal(b1-4)GlcNAc(b1-2)Man(a1-6)Man(b1-4)GlcNAc(b1-4)GlcNAc
# Procedure, shortened: as §1
# [14] = biological target: Neu5Ac(a2-6)Gal(b1-4)GlcNAc(b1-2)Man(a1-6)[Man(a1-3)]Man(b1-4)GlcNAc(b1-4)GlcNAc
# Procedure, shortened: as §1
# [15] = biological target: Neu5Ac(a2-6)Gal(b1-4)GlcNAc(b1-3)Gal(b1-4)GlcNAc(b1-3)[Neu5Ac(a2-6)Gal(b1-4)GlcNAc(b1-3)Gal(b1-4)GlcNAc(b1-6)]GalNAc
# Procedure, shortened: as §1
# [16] = biological target: Neu5Ac(a2-6)Gal(b1-4)GlcNAc(b1-3)Gal(b1-4)GlcNAc(b1-6)[Gal(b1-3)]GalNAc
# Procedure, shortened: as §1
# [17] = biological target: Neu5Ac(a2-6)Gal(b1-4)GlcNAc6S
# Procedure, shortened: as §1
# [18] = biological target: Neu5Gc(a2-3)Gal(b1-4)GlcNAc(b1-3)Gal(b1-4)GlcNAc(b1-2)Man(a1-3)[Neu5Gc(a2-3)Gal(b1-4)GlcNAc(b1-3)Gal(b1-4)GlcNAc(b1-2)Man(a1-6)]Man(b1-4)GlcNAc(b1-4)GlcNAc
# Procedure, shortened: as §1
binder,measurement,setting,value
B1,glycan array binding signal (z-score),[1],1.91
same,glycan array binding signal (z-score),[2],-0.856
same,glycan array binding signal (z-score),[3],4.98
same,glycan array binding signal (z-score),Man(b1-4)GlcNAc,0.002
same,glycan array binding signal (z-score),[4],0.418
same,glycan array binding signal (z-score),[5],3.79
same,glycan array binding signal (z-score),[6],-0.278
same,glycan array binding signal (z-score),Neu5Ac(a2-3)Gal(b1-4)Glc,0.38
same,glycan array binding signal (z-score),[7],-0.228
same,glycan array binding signal (z-score),[8],2.19
same,glycan array binding signal (z-score),[9],-1.1
same,glycan array binding signal (z-score),[10],3.85
same,glycan array binding signal (z-score),[11],0.253
same,glycan array binding signal (z-score),[12],-0.037
same,glycan array binding signal (z-score),[13],-0.51
same,glycan array binding signal (z-score),[14],0.298
same,glycan array binding signal (z-score),[15],3.89
same,glycan array binding signal (z-score),[16],0.761
same,glycan array binding signal (z-score),[17],-0.725
same,glycan array binding signal (z-score),[18],0.473
